Measured values: PubChem BioAssay AID1159580 (chemical genetic matrix, 2015)
Where “and” joins values, the source holds several entries; their conditions need not be identical. Equal values may be shown once. Out of some 5,500 compounds screened, about 2,000 (36%) were called active. Roughly 18% stayed inconclusive and do not appear here. Rule as the data show it: active = normalized growth mostly below about 0.91 (no sharp cut-off); inconclusive = no clear call, values can overlap the other calls; inactive = mostly above about 0.92. The list shows a part of the results.

Experiment: chemical genetic growth profiling, strain panel (AID 1159580);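 also: tested at 20 µM; growth read once vehicle control cultures reached saturation at 30 °C; 1 = growth at the plate median or of vehicle wells; lower values mean less growth of the strain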
Conditions: growth OD

Measured: normalized growth

CCCCNc1cc(C(=O)O)cc(S(N)(=O)=O)c1Oc1ccccc1
inactive: S. cerevisiae deletion strains, locus YKL009W, strain mrt4, hits give low values 0.979 | S. cerevisiae deletion strains, locus YKL068W, hits give low values 0.986 | S. cerevisiae deletion strains, locus YKL085W, strain MDH1 (second series), hits give low values 0.989 | S. cerevisiae deletion strains, locus YKL085W, strain MDH1, hits give low values 0.989 | S. cerevisiae deletion strains, locus YKL160W, strain elf1, hits give low values 0.995 | S. cerevisiae deletion strains, locus YKL190W, strain CNB1, hits give low values 0.994 | S. cerevisiae deletion strains, locus YKR001C, strain vps1, hits give low values 0.983 | S. cerevisiae deletion strains, locus YKR026C, strain gcn3, hits give low values 1.01 | S. cerevisiae deletion strains, locus YKR091W, strain srl3, hits give low values 1 | S. cerevisiae deletion strains, locus YLL001W, strain dnm1, hits give low values 1 | S. cerevisiae deletion strains, locus YLL026W, hits give low values 0.992 | S. cerevisiae deletion strains, locus YLL041C, strain sdh2, hits give low values 0.991 | S. cerevisiae deletion strains, locus YLR027C, strain aat2, hits give low values 1.01 | S. cerevisiae deletion strains, locus YLR039C, strain RIC1, hits give low values 1.01 | S. cerevisiae deletion strains, locus YLR058C, strain SHM2, hits give low values 0.988 | S. cerevisiae deletion strains, locus YLR102C, strain apc9, hits give low values 0.984 | S. cerevisiae deletion strains, locus YLR113W, strain HOG1, hits give low values 1.04 | S. cerevisiae deletion strains, locus YLR221C, strain rsa3, hits give low values 1 | S. cerevisiae deletion strains, locus YLR258W, strain gsy2, hits give low values 0.995 | S. cerevisiae deletion strains, locus YLR262C, strain YPT6 (second series), hits give low values 1.02 | S. cerevisiae deletion strains, locus YLR262C, strain YPT6, hits give low values 1.02 | S. cerevisiae deletion strains, locus YLR268W, strain sec22, hits give low values 0.965 | S. cerevisiae deletion strains, locus YLR320W, strain mms22, hits give low values 0.976 | S. cerevisiae deletion strains, locus YLR330W, strain CHS5, hits give low values 0.995 | S. cerevisiae deletion strains, locus YLR342W, strain FKS1 (second series), hits give low values 0.975 | S. cerevisiae deletion strains, locus YLR342W, strain FKS1, hits give low values 0.976 | S. cerevisiae deletion strains, locus YLR357W, strain rsc2, hits give low values 0.977 | S. cerevisiae deletion strains, locus YLR370C, strain arc18, hits give low values 1.01 | S. cerevisiae deletion strains, locus YLR371W, strain rom2, hits give low values 0.984 | S. cerevisiae deletion strains, locus YLR384C, strain iki3, hits give low values 1.02 | S. cerevisiae deletion strains, locus YLR418C, strain cdc73, hits give low values 0.959 | S. cerevisiae deletion strains, locus YML016C, strain PPZ1, hits give low values 0.991 | S. cerevisiae deletion strains, locus YML032C, strain rad52, hits give low values 0.99 | S. cerevisiae deletion strains, locus YML120C, strain ndi1, hits give low values 0.994 | S. cerevisiae deletion strains, locus YML124C, strain tub3, hits give low values 0.974 | S. cerevisiae deletion strains, locus YMR058W, strain fet3, hits give low values 1.06 | S. cerevisiae deletion strains, locus YMR078C, strain ctf18, hits give low values 0.978 | S. cerevisiae deletion strains, locus YMR125W, strain sto1, hits give low values 1.01 | S. cerevisiae deletion strains, locus YMR129W, hits give low values 1.02 | S. cerevisiae deletion strains, locus YMR205C, strain PFK2, hits give low values 0.989 | S. cerevisiae deletion strains, locus YMR223W, strain ubp8, hits give low values 0.972 | S. cerevisiae deletion strains, locus YMR231W, strain pep5, hits give low values 1.01 | S. cerevisiae deletion strains, locus YMR263W, strain SAP30, hits give low values 0.997 | S. cerevisiae deletion strains, locus YMR307W, strain GAS1, hits give low values 0.957 | S. cerevisiae deletion strains, locus YNL067W, strain RPL9B, hits give low values 1.02 | S. cerevisiae deletion strains, locus YNL071W, strain lat1, hits give low values 1.02 | S. cerevisiae deletion strains, locus YNL128W, strain TEP1, hits give low values 0.981 | S. cerevisiae deletion strains, locus YNL153C, strain GIM3, hits give low values 1.05 and 1.02 | S. cerevisiae deletion strains, locus YNL175C, strain NOP13, hits give low values 1 | S. cerevisiae deletion strains, locus YNL183C, strain NPR1, hits give low values 0.967 | S. cerevisiae deletion strains, locus YNL197C, strain WHI3, hits give low values 1.04 | S. cerevisiae deletion strains, locus YNL209W, strain ssb2, hits give low values 1.01 | S. cerevisiae deletion strains, locus YNL224C, strain SQS1, hits give low values 0.999 | S. cerevisiae deletion strains, locus YNL233W, strain BNI4, hits give low values 1.01 | S. cerevisiae deletion strains, locus YNL248C, strain rpa49, hits give low values 0.987 | S. cerevisiae deletion strains, locus YNL250W, strain rad50, hits give low values 0.946 | S. cerevisiae deletion strains, locus YNL271C, strain bni1, hits give low values 0.967 | S. cerevisiae deletion strains, locus YNL298W, strain CLA4, hits give low values 0.969 | S. cerevisiae deletion strains, locus YNL307C, strain MCK1, hits give low values 0.975 | S. cerevisiae deletion strains, locus YNL322C, strain KRE1 (second series), hits give low values 0.982 | S. cerevisiae deletion strains, locus YNR049C, strain mso1, hits give low values 1 | S. cerevisiae deletion strains, locus YNR052C, strain pop2, hits give low values 0.977 | S. cerevisiae deletion strains, locus YOL006C, strain TOP1, hits give low values 1 | S. cerevisiae deletion strains, locus YOL012C, strain htz1 0.812 | S. cerevisiae deletion strains, locus YOL147C, strain pex11, hits give low values 0.977 | S. cerevisiae deletion strains, locus YOR001W, strain rrp6, hits give low values 1.01 | S. cerevisiae deletion strains, locus YOR061W, strain CKA2, hits give low values 0.99 | S. cerevisiae deletion strains, locus YOR069W, strain VPS5, hits give low values 0.986 | S. cerevisiae deletion strains, locus YOR070C, strain gyp1, hits give low values 0.998 | S. cerevisiae deletion strains, locus YOR080W, strain dia2, hits give low values 1.01 | S. cerevisiae deletion strains, locus YOR083W, strain WHI5 (second series), hits give low values 1.03 | S. cerevisiae deletion strains, locus YOR083W, strain WHI5, hits give low values 0.951 | S. cerevisiae deletion strains, locus YOR106W, strain vam3, hits give low values 1.03 | S. cerevisiae deletion strains, locus YOR136W, strain idh2, hits give low values 0.992 | S. cerevisiae deletion strains, locus YOR144C, strain elg1, hits give low values 0.982 | S. cerevisiae deletion strains, locus YOR184W, strain ser1, hits give low values 0.973 | S. cerevisiae deletion strains, locus YOR231W, strain MKK1, hits give low values 1.07 | S. cerevisiae deletion strains, locus YOR265W, strain rbl2, hits give low values 1 | S. cerevisiae deletion strains, locus YOR270C, strain vph1, hits give low values 1.05 | S. cerevisiae deletion strains, locus YOR290C, strain snf2, hits give low values 1 | S. cerevisiae deletion strains, locus YOR316C, strain cot1, hits give low values 0.986 | S. cerevisiae deletion strains, locus YPL051W, strain arl3, hits give low values 0.997 | S. cerevisiae deletion strains, locus YPL055C, strain LGE1, hits give low values 1.01 | S. cerevisiae deletion strains, locus YPL078C, strain atp4, hits give low values 1 | S. cerevisiae deletion strains, locus YPL106C, strain sse1, hits give low values 0.962 | S. cerevisiae deletion strains, locus YPL240C, strain hsp82, hits give low values 1 | S. cerevisiae deletion strains, locus YPL241C, strain CIN2, hits give low values 0.985 | S. cerevisiae deletion strains, locus YPL256C, strain CLN2, hits give low values 1.06 | S. cerevisiae deletion strains, locus YPR119W, strain clb2, hits give low values 0.983 | S. cerevisiae deletion strains, locus YPR141C, strain kar3, hits give low values 0.967 | S. cerevisiae deletion strains, locus YPR163C, strain tif3, hits give low values 0.983 | S. cerevisiae deletion strains, locus YPR167C, strain met16, hits give low values 0.986 | S. cerevisiae deletion strains, strain wtn01, hits give low values 0.958 | S. cerevisiae strains, strain wild type, hits give low values 0.999
